The source of these data is PMC4081100, “A DNA-binding-site landscape and regulatory network analysis for NAC transcription factors in Arabidopsis thaliana”.

One test has as its target T1, GST-NAP(1-166) (Arabidopsis thaliana, UniProt O49255 1-166).
T1 sequence: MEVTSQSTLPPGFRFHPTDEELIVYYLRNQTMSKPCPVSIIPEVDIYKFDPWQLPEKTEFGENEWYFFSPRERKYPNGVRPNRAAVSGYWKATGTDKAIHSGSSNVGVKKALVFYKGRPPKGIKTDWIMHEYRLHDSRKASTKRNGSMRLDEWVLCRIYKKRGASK
The test can be described thus: universal protein binding microarray (PBM); transcription factors of Arabidopsis thaliana; high values mean tight binding. The following applies: protein: recombinant; tags: GST; chain copies: 2; dsDNA, one strand shown. Summed up:
(§1)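 Protein amounts were determined by A280 or anti-GST western blot after glutathione–Sepharose 4B purification of GST-tagged proteins induced in cells, with zinc acetate included for zinc-finger proteins. Duplicate runs at 200 to 500 nM final were done on custom all-10-mer Agilent 4 × 180K arrays made double-stranded by primer extension. The normalised enrichment score (E-score) over gapped and ungapped 8-mers is the measure of binding.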
Take ACGCAACC: the binding signal amounted to 0.478 E-score.

ACGGAAGC: the binding signal stood at 0.236 E-score.

Take CTTGCGTC: the binding signal turned out to be 0.21 E-score.

Take GTCACGCA: the binding signal was determined as 0.197 E-score.

With ATTGCGTG, the binding signal came out at 0.458 E-score.

ATAGCGTG: the binding signal was 0.105 E-score.

In the case of CACGTTAA, the binding signal amounted to 0.129 E-score.

Take GACGCAAA: the binding signal is 0.233 E-score.

In the case of AGACACGC, the binding signal amounted to 0.0846 E-score.

On to CTTGCGTA, for which the binding signal worked out at 0.386 E-score.

With TAACGTGA, the binding signal was 0.168 E-score.

As to ACGCAAGG, the binding signal was 0.2 E-score.

On to GACGTCAA, for which the binding signal was determined as 0.122 E-score.

With AAACGTGT, the binding signal was found to be 0.249 E-score.

With TAAGGTCA, the binding signal amounted to 0.14 E-score.

For the sequence AAGCGTAA, the binding signal turned out to be 0.119 E-score.

With CAACACGC, the binding signal amounted to 0.252 E-score.

As for GAACACGC, the binding signal was found to be 0.248 E-score.

CGTCAACG: the binding signal amounted to 0.108 E-score.

Regarding ACGTCACT, the binding signal is 0.354 E-score.

With ACACTCAA, the binding signal came out at 0.07 E-score.

Consider CGTGCACG, for which the binding signal was determined as 0.378 E-score.

ATGTCAAC: the binding signal amounted to 0.106 E-score.

On to ACGTCTCC, for which the binding signal is 0.273 E-score.

Take TGACGTAA: the binding signal came to 0.389 E-score.

Turning to AAAGTCAT, the binding signal came out at 0.0502 E-score.

Take AATAGCGT: the binding signal stood at 0.121 E-score.

As to ATTCCGTG, the binding signal was 0.329 E-score.

Take ACGCAATA: the binding signal was determined as 0.301 E-score.

A further test concerns the target T2, GST-NST2(1-184) (Arabidopsis thaliana, UniProt Q9M274 1-184).
T2 sequence: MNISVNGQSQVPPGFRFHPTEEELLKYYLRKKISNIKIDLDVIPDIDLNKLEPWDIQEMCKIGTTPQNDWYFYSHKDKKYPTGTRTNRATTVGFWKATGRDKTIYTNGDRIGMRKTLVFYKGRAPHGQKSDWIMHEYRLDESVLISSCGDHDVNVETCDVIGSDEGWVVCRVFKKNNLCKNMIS
Described as above. The settings on record: protein: recombinant; tags: GST; chain copies: 2; dsDNA, one strand shown. Summed up: as §1
As for ACGCAACC, the binding signal was determined as 0.434 E-score.

With ACGGAAGC, the binding signal is 0.257 E-score.

As to CTTGCGTC, the binding signal was 0.106 E-score.

Take GTCACGCA: the binding signal stood at 0.119 E-score.

For ATTGCGTG, the binding signal was 0.459 E-score.

For the sequence ATAGCGTG, the binding signal was found to be 0.332 E-score.

On to CACGTTAA, for which the binding signal stood at 0.301 E-score.

Consider TAGAGTAA, for which the binding signal was 0.216 E-score.

GACGCAAA: the binding signal was 0.123 E-score.

For AGACACGC, the binding signal came out at 0.107 E-score.

CTTGCGTA: the binding signal worked out at 0.332 E-score.

Take TAACGTGA: the binding signal worked out at 0.257 E-score.

As to TAAGTCAA, the binding signal amounted to 0.172 E-score.

On to ACGCAAGG, for which the binding signal was 0.226 E-score.

In the case of GACGTCAA, the binding signal was 0.0988 E-score.

In the case of AAACGTGT, the binding signal turned out to be 0.275 E-score.

Turning to AAGCGTAA, the binding signal stood at 0.212 E-score.

In the case of CAACACGC, the binding signal was 0.229 E-score.

On to GAACACGC, for which the binding signal is 0.205 E-score.

For ACGTCACT, the binding signal is 0.234 E-score.

Turning to ACACTCAA, the binding signal is 0.184 E-score.

Regarding CGTGCACG, the binding signal is 0.221 E-score.

With ATGTCAAC, the binding signal is 0.0828 E-score.

Take ACGTCTCC: the binding signal turned out to be 0.167 E-score.

As for TGACGTAA, the binding signal was 0.385 E-score.

With AAAGTCAT, the binding signal is 0.0576 E-score.

With AATAGCGT, the binding signal worked out at 0.261 E-score.

Turning to AACTTGAC, the binding signal came to 0.173 E-score.

For the sequence ATTCCGTG, the binding signal amounted to 0.251 E-score.

Regarding ACGCAATA, the binding signal stood at 0.288 E-score.

The next test concerns the target T3, GST-NTL8 NAC domain (Arabidopsis thaliana, UniProt Q9XIN7 14-156).
T3 sequence: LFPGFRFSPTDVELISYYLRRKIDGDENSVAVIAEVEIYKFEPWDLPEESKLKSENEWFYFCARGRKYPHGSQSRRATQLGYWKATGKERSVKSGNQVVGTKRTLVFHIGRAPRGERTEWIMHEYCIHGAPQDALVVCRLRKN
The description is as above. The following applies: protein: recombinant; tags: GST; chain copies: 2; dsDNA, one strand shown. The essentials: as §1
Regarding ACGCAACC, the binding signal was 0.146 E-score.

Take ATTGCGTG: the binding signal turned out to be 0.188 E-score.

TAGAGTAA: the binding signal is 0.065 E-score.

Consider AGACACGC, for which the binding signal worked out at 0.0629 E-score.

For CTTGCGTA, the binding signal was 0.0618 E-score.

As to ACGCAAGG, the binding signal was 0.152 E-score.

On to TAAGGTCA, for which the binding signal is 0.0905 E-score.

Take CAACACGC: the binding signal was 0.0505 E-score.

For the sequence ACACTCAA, the binding signal turned out to be 0.0774 E-score.

Take CGTGCACG: the binding signal is 0.0868 E-score.

As for ACGTCTCC, the binding signal is 0.052 E-score.

TGACGTAA: the binding signal was determined as 0.0784 E-score.

Consider ACGCAATA, for which the binding signal was found to be 0.0551 E-score.

For a further test, the target named is T4, GST-SND1(1-203) (Arabidopsis thaliana, UniProt Q9LPI7 1-203).
T4 sequence: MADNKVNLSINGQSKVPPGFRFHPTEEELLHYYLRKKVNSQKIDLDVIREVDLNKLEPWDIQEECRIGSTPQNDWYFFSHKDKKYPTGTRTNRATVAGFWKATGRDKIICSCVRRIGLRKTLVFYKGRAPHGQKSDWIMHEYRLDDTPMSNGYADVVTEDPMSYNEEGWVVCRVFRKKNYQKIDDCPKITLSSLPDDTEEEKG
The description is as above. The settings on record: protein: recombinant; tags: GST; chain copies: 2; dsDNA, one strand shown. The essentials: as §1
ACGCAACC: the binding signal is 0.481 E-score.

For the sequence ACGGAAGC, the binding signal is 0.209 E-score.

For the sequence CTTGCGTC, the binding signal is 0.162 E-score.

For GTCACGCA, the binding signal stood at 0.257 E-score.

Consider ATTGCGTG, for which the binding signal was 0.471 E-score.

Consider AGTTTGAC, for which the binding signal turned out to be 0.069 E-score.

In the case of GTTGACTA, the binding signal stood at 0.062 E-score.

Regarding ATAGCGTG, the binding signal came out at 0.418 E-score.

Turning to GATTGACC, the binding signal came to 0.0705 E-score.

Turning to CACGTTAA, the binding signal came out at 0.377 E-score.

Turning to AGTCAAAA, the binding signal worked out at 0.111 E-score.

As for TAGAGTAA, the binding signal was determined as 0.401 E-score.

On to GACGCAAA, for which the binding signal was determined as 0.289 E-score.

Consider AGACACGC, for which the binding signal is 0.215 E-score.

Turning to CTTGCGTA, the binding signal worked out at 0.479 E-score.

TAACGTGA: the binding signal came out at 0.385 E-score.

With TAAGTCAA, the binding signal was 0.175 E-score.

In the case of ACGCAAGG, the binding signal amounted to 0.39 E-score.

As to GACGTCAA, the binding signal stood at 0.139 E-score.

As for AAACGTGT, the binding signal was found to be 0.214 E-score.

In the case of TAAGGTCA, the binding signal is 0.132 E-score.
